Calls of active or inactive are those of the source.

This note sets out measurements from PubChem BioAssay.

The target in one test is Albumin (Bos taurus) (UniProt P02769). Put plainly: compounds binding labelled BSA control protein – biochemical, small-molecule microarray, Alexa647 label, 635/667 nm fluorescence, artefact control for SMM control protein annotation, profiling panel (AID 1118).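 Further: score merges 667 nm emission intensity and signal-to-noise per printed compound spot.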 The following applies: BSA-A647 binding, fluorescence 635 nm, higher = more signal.
Chain of Albumin (Bos taurus) (P02769 whole entry, looked up): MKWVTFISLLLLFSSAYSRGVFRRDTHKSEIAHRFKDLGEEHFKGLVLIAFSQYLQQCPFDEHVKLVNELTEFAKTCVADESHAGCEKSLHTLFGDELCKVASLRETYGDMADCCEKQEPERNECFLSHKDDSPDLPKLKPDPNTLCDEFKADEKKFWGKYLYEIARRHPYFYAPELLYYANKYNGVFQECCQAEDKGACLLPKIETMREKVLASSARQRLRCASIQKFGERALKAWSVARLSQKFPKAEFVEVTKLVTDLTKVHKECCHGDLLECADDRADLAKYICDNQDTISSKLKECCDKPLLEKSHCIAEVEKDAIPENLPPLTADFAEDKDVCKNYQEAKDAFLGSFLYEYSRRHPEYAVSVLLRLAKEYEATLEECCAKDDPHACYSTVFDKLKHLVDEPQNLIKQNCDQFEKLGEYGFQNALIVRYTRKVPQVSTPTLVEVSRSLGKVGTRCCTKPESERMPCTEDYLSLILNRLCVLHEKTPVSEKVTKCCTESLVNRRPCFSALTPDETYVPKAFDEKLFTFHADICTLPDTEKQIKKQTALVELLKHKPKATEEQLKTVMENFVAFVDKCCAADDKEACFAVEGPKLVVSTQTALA
Test [1] can be described thus: probe aXIP binding to arrayed compounds – biochemical, NeuroSMM set, 635/667 nm fluorescence, primary screen (AID 1119).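 Further: probe is the protein aXip251-270 applied at 1 µg/mL to compound-printed slides; binding of probe to printed compounds measured as 667 nm fluorescence plus signal to noise.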 The following applies: small-molecule microarray, higher = more signal, called active from +8 up or from −8 down.
Test [2] is described as follows: probe aNOTCH3 binding on compound microarray – biochemical, small-molecule microarray, 635/667 nm fluorescence, primary screen (AID 1120).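 Further: probe is a biotin-tagged antibody raised against NOTCH3 rather than NOTCH3 protein; score merges spot fluorescence near 667 nm with spot signal to noise.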 The following applies: higher = more signal.
Test [3] can be described thus: probe aNOTCH2 binding on compound microarray – biochemical, small-molecule microarray, 635/667 nm fluorescence, primary screen (AID 1121).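 Further: score merges feature fluorescence read at 667 nm with its signal to noise.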 The following applies: higher = more signal.
Test [4] addresses Carbonic anhydrase 2 (Homo sapiens) (UniProt P00918). Put plainly: compounds binding carbonic anhydrase 2 – biochemical, small-molecule microarray, Alexa647-labelled CAII, profiling panel (AID 1122). The following applies: CAII-A647 binding fluorescence, higher = more signal.
Test [5] is described as follows: COS7 lysate on small-molecule microarray, probe aHis, 635 nm (AID 1123).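 Further: z-score combines 667nm fluorescence intensity with signal-to-noise per printed compound spot.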 The conditions noted are these: COS7 cell lysate, fluorescence, higher = more signal.
Test [6] in a line: probe aLAP1 signal on lysate-treated microarray – cell lysate, small-molecule microarray, COS7 lysate, primary screen (AID 1124).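 Further: lysate comes from COS7 cells expressing LAP1 and is applied at 0.3 µg/mL; score merges spot fluorescence near 667 nm with signal-to-noise over triplicate slides.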 The following applies: probe aLAP1, fluorescence, higher = more signal.
The test system of the next test is Sam68 (KHDRBS1). Description: compounds binding KHDRBS1 protein – biochemical, small-molecule microarray, 635 nm fluorescence, primary screen (AID 1125).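 Further: score merges 667 nm channel intensity with signal to noise over triplicate slides.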 The conditions noted are these: higher = more signal.
Test [7] deals with Chordin-like protein 2 (CHRDL2). Put plainly: compounds binding chordin-like 2 – biochemical, small-molecule microarray, 635 nm fluorescence, primary screen (AID 1126).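 Further: printed compound slides probed with Chrdl2 protein at 4 µg/mL for 1 h at 4 C; score merges 667 nm emission intensity with signal to noise over three replicate slides.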 The conditions noted are these: fluorescence 635 nm, higher = more signal.
Test [8] has as its target Concanavalin-A (Canavalia ensiformis) (UniProt P02866). Description: compounds binding concanavalin A lectin – biochemical, small-molecule microarray, Alexa647 label, 635 nm, artefact control for SMM control protein annotation, primary screen (AID 1127).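 Further: z combines 667 nm emission intensity with signal-to-noise across three replicate slides.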 The following applies: ConA-A647 binding fluorescence, higher = more signal.
The nature of test [9]: compounds binding Alexa647 anti-His antibody – biochemical, small-molecule microarray, 635 nm fluorescence, artefact control for SMM control protein annotation, primary screen (AID 1128).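 Further: score merges feature fluorescence with signal-to-noise for each printed compound spot.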 The following applies: higher = more signal.
Test [10] relates to Human papillomavirus type 1a E7 protein (residues 1-88). Description: HPV1a E7 small-molecule binders, primary screen, biochemical, small-molecule microarray, residues 1-88, 635 nm (AID 1129). The conditions noted are these: small-molecule microarray binding, fluorescence 635 nm; higher = more signal.
Test [11] has as its target Focal adhesion kinase 1 (Homo sapiens) (UniProt Q05397). Description: PTK2 protein binding on printed compound slides – biochemical, small-molecule microarray, 635/667 nm fluorescence, BSA, DTT, primary screen (AID 1130).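 Further: composite of spot emission at 667 nm and signal to noise over triplicate slides.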 The following applies: 635 nm fluorescence, higher = more signal.
Test [12] concerns Fibrinogen (Alexa647-labelled). Description: Alexa647-fibrinogen binding to printed small molecules – biochemical, small-molecule microarray, 635/667 nm fluorescence, artefact control for SMM control-protein annotation, profiling panel (AID 1131).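 Further: z-score merges 667 nm fluorescence with per-spot signal-to-noise over triplicate slides.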 The conditions noted are these: fibrinogen-A647 binding fluorescence, higher = more signal.
For test [13], the target named is Follistatin (Homo sapiens) (UniProt P19883). Put plainly: FST protein binding to printed compounds – biochemical, small-molecule microarray, 635/667 nm fluorescence, primary screen (AID 1132). The following applies: 635 nm fluorescence, higher = more signal.
Chain of Follistatin (Homo sapiens) (P19883 whole entry, looked up): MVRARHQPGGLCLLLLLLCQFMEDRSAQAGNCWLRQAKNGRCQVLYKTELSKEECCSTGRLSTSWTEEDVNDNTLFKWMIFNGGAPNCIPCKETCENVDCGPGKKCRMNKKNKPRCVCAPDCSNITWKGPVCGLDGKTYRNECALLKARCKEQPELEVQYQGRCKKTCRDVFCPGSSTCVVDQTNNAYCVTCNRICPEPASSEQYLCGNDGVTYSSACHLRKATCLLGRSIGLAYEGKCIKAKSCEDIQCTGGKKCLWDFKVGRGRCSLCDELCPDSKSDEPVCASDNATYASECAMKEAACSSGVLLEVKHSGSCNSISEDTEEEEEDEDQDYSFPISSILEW
Test [14] deals with Fibroblast growth factor 2 (Homo sapiens) (UniProt P09038). Put plainly: basic fibroblast growth factor binding to printed compounds – biochemical, small-molecule microarray, 635/667 nm fluorescence, primary screen (AID 1133). The following applies: FGF2, fluorescence 635/667, higher = more signal.
Chain of Fibroblast growth factor 2 (Homo sapiens) (P09038 whole entry, looked up): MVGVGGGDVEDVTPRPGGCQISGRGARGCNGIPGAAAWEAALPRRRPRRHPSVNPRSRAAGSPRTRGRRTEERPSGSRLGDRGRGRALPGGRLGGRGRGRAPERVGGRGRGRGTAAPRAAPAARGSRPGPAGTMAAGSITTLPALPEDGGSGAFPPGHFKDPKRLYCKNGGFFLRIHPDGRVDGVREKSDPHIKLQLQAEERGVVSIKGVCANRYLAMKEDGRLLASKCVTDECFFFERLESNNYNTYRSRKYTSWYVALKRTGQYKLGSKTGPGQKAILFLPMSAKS
Test [15] in a line: JC-1 mitochondrial potential readout, lung cancer cells – cell-based, A549, JC-1 fluorescence, basal, 24 h, 100 nL, profiling panel (AID 1138).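 Further: A549 lung adenocarcinoma cells under basal conditions with no added stimulus; test concentration not given here.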 The following applies: higher = more signal.
The next test concerns Lefty1. Description: Lefty1 protein binding to printed compounds – biochemical, small-molecule microarray, 635/667 nm fluorescence, primary screen (AID 1139). The conditions noted are these: fluorescence 635/667, higher = more signal.
Test [16] concerns wheat germ agglutinin (Triticum aestivum), Alexa647-labelled. Put plainly: Alexa647-WGA lectin binding to printed small molecules – biochemical, small-molecule microarray, 635/667 nm fluorescence, artefact control for SMM control-protein annotation, profiling panel (AID 1140).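 Further: score merges 667 nm feature emission with signal to noise over triplicate slides.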 The following applies: WGA-A647 binding, 635 nm fluorescence, higher = more signal.
In test [17] the target is Luciferin 4-monooxygenase (Photinus pyralis) (UniProt P08659). Put plainly: inhibition of purified Photinus pyralis luciferase – biochemical, luminescence, purified enzyme, 2006 set, primary screen (AID 1141).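 Further: cell-free assay with purified firefly luciferase at 100 ng per well in PBS; test concentration not given here.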 The following applies: purified firefly luciferase, SteadyGlo luminescence, 30 min; higher = more signal, called active from +8 up or from −8 down.
Chain of Luciferin 4-monooxygenase (Photinus pyralis) (P08659 whole entry, looked up): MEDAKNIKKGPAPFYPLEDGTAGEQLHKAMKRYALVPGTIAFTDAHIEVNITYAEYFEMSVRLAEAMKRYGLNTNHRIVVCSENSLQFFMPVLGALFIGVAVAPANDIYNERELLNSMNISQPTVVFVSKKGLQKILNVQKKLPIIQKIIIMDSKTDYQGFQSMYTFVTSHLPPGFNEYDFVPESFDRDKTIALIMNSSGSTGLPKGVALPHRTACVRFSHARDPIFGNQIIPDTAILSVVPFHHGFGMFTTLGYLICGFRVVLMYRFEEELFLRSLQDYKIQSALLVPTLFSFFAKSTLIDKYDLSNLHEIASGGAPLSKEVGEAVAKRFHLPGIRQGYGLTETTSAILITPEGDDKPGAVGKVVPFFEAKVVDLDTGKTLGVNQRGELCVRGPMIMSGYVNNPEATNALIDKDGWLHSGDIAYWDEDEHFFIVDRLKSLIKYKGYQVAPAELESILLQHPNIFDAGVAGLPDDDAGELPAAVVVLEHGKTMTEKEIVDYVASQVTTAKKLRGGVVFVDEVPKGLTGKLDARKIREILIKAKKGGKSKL

Chain of Focal adhesion kinase 1 (Homo sapiens) (Q05397 whole entry, looked up): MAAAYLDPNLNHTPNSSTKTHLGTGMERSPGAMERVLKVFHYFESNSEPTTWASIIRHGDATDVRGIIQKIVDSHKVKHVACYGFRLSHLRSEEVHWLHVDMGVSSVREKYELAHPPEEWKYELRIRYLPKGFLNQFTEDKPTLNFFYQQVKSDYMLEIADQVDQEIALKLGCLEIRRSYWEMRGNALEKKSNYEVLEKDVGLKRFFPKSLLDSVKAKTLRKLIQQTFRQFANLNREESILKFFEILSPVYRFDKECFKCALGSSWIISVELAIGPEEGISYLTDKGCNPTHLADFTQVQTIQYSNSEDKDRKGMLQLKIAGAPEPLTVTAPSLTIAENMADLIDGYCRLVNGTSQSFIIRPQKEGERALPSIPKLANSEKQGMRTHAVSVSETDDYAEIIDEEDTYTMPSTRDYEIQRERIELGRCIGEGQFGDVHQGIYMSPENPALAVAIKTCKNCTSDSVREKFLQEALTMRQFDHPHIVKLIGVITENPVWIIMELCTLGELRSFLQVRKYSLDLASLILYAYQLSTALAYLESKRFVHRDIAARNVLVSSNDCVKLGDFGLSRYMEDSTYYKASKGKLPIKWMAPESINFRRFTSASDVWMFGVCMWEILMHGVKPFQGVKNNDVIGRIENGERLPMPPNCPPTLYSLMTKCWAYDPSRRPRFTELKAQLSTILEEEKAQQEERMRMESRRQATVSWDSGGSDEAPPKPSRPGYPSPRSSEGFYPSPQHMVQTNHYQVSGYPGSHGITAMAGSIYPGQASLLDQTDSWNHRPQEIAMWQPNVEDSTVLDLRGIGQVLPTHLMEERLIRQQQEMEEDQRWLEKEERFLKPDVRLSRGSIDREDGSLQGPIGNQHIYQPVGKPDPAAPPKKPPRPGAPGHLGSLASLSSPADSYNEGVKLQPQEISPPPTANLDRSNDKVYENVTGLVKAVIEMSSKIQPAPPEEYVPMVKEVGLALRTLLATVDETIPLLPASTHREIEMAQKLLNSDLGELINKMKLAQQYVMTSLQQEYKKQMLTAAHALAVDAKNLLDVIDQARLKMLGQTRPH
Chain of Concanavalin-A (Canavalia ensiformis) (P02866 whole entry, looked up): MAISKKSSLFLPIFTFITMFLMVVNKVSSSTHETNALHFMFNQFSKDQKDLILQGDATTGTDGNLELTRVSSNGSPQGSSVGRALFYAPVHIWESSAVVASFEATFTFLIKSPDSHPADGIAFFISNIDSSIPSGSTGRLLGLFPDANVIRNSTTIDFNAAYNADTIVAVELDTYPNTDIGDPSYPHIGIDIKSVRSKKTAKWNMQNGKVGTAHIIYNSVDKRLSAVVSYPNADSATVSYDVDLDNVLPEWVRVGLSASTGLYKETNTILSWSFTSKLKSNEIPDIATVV

On to `CC1CC/C=C\[C@H]2OC34C=CCN(Cn5nnc6ccccc65)C(=O)[C@H]3N(CCCO)C(=O)[C@@H]4C2C(=O)O1` (stereo not given in full), for which the composite z-score with Albumin (Bos taurus) is 0.757; in test [2], -0.272; in test [3], -0.115; in [4], 0.926; in test [5], 0.016; in test [6] it was 1.2. The composite z-score with Sam68 (KHDRBS1) is -0.119; in test [7] it was -1.33; in test [8], -0.668; in [9], 0.239; in [10], -0.326; in test [11], -0.47. Besides, the composite z-score was -1.15 in test [12]; -0.693 in test [13]; -1.03 in test [14]; -0.146 in the test with Lefty1; -1.09 in test [16]. The composite Z-score in test [1] is 0.372 (inactive). Further, the z-score was -0.198 in [15] and 0.885 (inactive) in test [17].

For `O=C1OCCC/C=C\[C@H]2OC34C=CCN(Cn5nnc6ccccc65)C(=O)[C@H]3N(CCCO)C(=O)[C@@H]4C12` (stereo not given in full), the composite z-score in the test with Albumin (Bos taurus) is -1.38; in test [2] it was -0.306; in test [3], -0.112; in test [4] it was 0.896; in test [5], 1.82; in [6] it was 0.888. Further, the composite z-score with Sam68 (KHDRBS1) was 0.301; in [7] it was -2.21; in [8] it was -0.946; in test [9], 3.1; in test [10] it was -0.162; in test [11] it was -0.0245. Besides, the composite z-score was -1.94 in test [12]; -0.99 in test [13]; -1.06 in test [14]; -0.517 with Lefty1; -0.107 in [16]. Further, the composite Z-score in test [1] was -0.774 (inactive). In addition, the z-score is -0.275 in test [15] and 0.656 (inactive) in test [17].

With `COCCOC(=O)N1C(=O)[C@@]2(c3cc(C#Cc4ccc(OC)cc4)ccc31)[C@H](c1ccc(O)cc1)N1[C@H](c3ccccc3)[C@H](c3ccccc3)OC(=O)[C@H]1[C@@H]2C(=O)N1CCN(c2ncccn2)CC1`, the composite z-score with Albumin (Bos taurus) was 0.303; in test [2] it was 0.0486; in [3], -0.0956; in test [4], 0.395; in test [5], 1.48; in test [6] it was 0.406. Further, the composite z-score is 1.2 with Sam68 (KHDRBS1); -0.126 in [7]; 0.657 in test [8]; 1.23 in test [9]; 1.18 in [10]; 0.351 in [11]. In addition, the composite z-score stood at 0.624 in test [12]; 1.36 in test [13]; 0.712 in test [14]; 0.604 in the test on Lefty1; 0.584 in test [16]. Besides, the composite Z-score in [1] was -0.321 (inactive). For the same compound, the z-score in test [15] is -0.863; in test [17], 0.384 (inactive).

In the case of `Cc1ccc(S[C@]2(C(=O)NCCCN(C)C)CC(=O)N(Cc3ccccc3)[C@@H]2c2ccc(CO)cc2)cc1`, the composite z-score was -0.173 in the test with Albumin (Bos taurus); -0.279 in test [2]; 0.027 in [3]; 0.621 in test [4]; 0.018 in [5]; 0.973 in test [6]. Further, the composite z-score with Sam68 (KHDRBS1) is -0.145; in [7] it was -0.85; in test [8] it was -0.785; in test [9], -0.786; in test [10], -0.335; in test [11], -0.371. In addition, the composite z-score in [12] was -0.865; in [13], 0.0417; in [14], -0.734; with Lefty1, -1.53; in [16], -0.0701. In [1], the composite Z-score was -0.72 (inactive). Moreover, the results for the z-score in [15] and in test [17] were 0.803 and -1.1 (inactive), respectively.

For `C=C(/C(=C/C[C@@H](OC(=O)c1ccncc1)c1ccc(CO)o1)c1cc(C(=O)OC)ccc1OC)C(C)C`, the composite z-score with Albumin (Bos taurus) was 0.83; in test [2] it was 0.0311; in test [3] it was -0.109; in [4], 0.588; in [5], 1.13; in test [6], 0.812. For the same compound, the composite z-score in the test with Sam68 (KHDRBS1) was 1.3; in test [7], 0.737; in test [8], 1.08; in [9], 1.02; in test [10], 1.23; in test [11] it was 0.317. Moreover, the composite z-score stood at 0.415 in test [12]; 1.09 in test [13]; 1.3 in test [14]; 1.24 in the test on Lefty1; 0.553 in test [16]. Moreover, the composite Z-score in [1] was 0.459 (inactive). The z-score was 0.375 in test [15] and -4.24 (inactive) in [17].
